Assay results taken from PubChem BioAssay AID1159580 (chemical genetic matrix, 2015).
Hit rate of the full screen: of about 5,500 compounds, about 2,000 (36%) were called active. Roughly 18% stayed inconclusive and do not appear here. No stated cut-off is given here; in the data, active means normalized growth mostly below about 0.91 (no sharp cut-off); inconclusive means no clear call, values can overlap the other calls; inactive means mostly above about 0.92. This is one part of the list.

Experiment: chemical genetic growth profiling, strain panel (AID 1159580);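 further: tested at 20 µM; growth read once vehicle control cultures reached saturation at 30 °C; 1 = growth at the plate median or of vehicle wells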
Details: S. cerevisiae deletion strains, growth OD
[1] = locus YAR019C, strain CDC15, stronger effect = lower value
[2] = locus YBL105C, strain PKC1, stronger effect = lower value
[3] = locus YBR135W, strain CKS1, stronger effect = lower value
[4] = locus YBR136W, strain MEC1, stronger effect = lower value
[5] = locus YBR160W, strain CDC28, stronger effect = lower value
[6] = locus YDL017W, strain CDC7, stronger effect = lower value
[7] = locus YDL028C, strain MPS1, stronger effect = lower value
[8] = locus YDL101C, strain DUN1, stronger effect = lower value
[9] = locus YDL108W, strain KIN28, stronger effect = lower value
[10] = locus YDL132W, strain cdc53, stronger effect = lower value
[11] = locus YDL214C, strain PRR2, stronger effect = lower value
[12] = locus YDR052C, strain DBF4, stronger effect = lower value
[13] = locus YDR054C, strain cdc34, stronger effect = lower value
[14] = locus YDR226W, strain ADK1, stronger effect = lower value
[15] = locus YDR477W, strain SNF1, stronger effect = lower value
[16] = locus YER123W, strain YCK3, stronger effect = lower value
[17] = locus YER133W, strain GLC7, stronger effect = lower value
[18] = locus YFL009W, strain cdc4, stronger effect = lower value
[19] = locus YFL029C, strain CAK1, stronger effect = lower value
[20] = locus YFR003C, strain YPI1, stronger effect = lower value
[21] = locus YFR019W, strain FAB1, stronger effect = lower value
[22] = locus YFR028C, strain CDC14, stronger effect = lower value
[23] = locus YGR040W, strain KSS1, stronger effect = lower value
[24] = locus YGR052W, strain FMP48, stronger effect = lower value
[25] = locus YGR092W, strain DBF2, stronger effect = lower value
[26] = locus YHR030C, strain SLT2, stronger effect = lower value
[27] = locus YHR079C, strain IRE1, stronger effect = lower value
[28] = locus YHR082C, strain KSP1, stronger effect = lower value
[29] = locus YHR205W, strain SCH9, stronger effect = lower value
[30] = locus YIL147C, strain SLN1, stronger effect = lower value
[31] = locus YJL095W, strain BCK1, stronger effect = lower value
[32] = locus YJL128C, strain PBS2, stronger effect = lower value
[33] = locus YJL157C, strain FAR1, stronger effect = lower value
[34] = locus YJR016C, strain ILV3, stronger effect = lower value
[35] = locus YJR066W, strain TOR1 (second series), stronger effect = lower value
[36] = locus YJR066W, strain TOR1, stronger effect = lower value
[37] = locus YKL048C, strain ELM1, stronger effect = lower value
[38] = locus YKL067W, strain YNK1, stronger effect = lower value
[39] = locus YKL101W, strain HSL1, stronger effect = lower value
[40] = locus YKL193C, strain SDS22, stronger effect = lower value
[41] = locus YKL203C, strain TOR2, stronger effect = lower value
[42] = locus YLR113W, strain HOG1, stronger effect = lower value
[43] = locus YLR133W, strain CKI1, stronger effect = lower value
[44] = locus YLR403W, strain SFP1, stronger effect = lower value
[45] = locus YML070W, strain DAK1, stronger effect = lower value
[46] = locus YMR001C, strain CDC5, stronger effect = lower value
[47] = locus YMR205C, strain PFK2 (second series), stronger effect = lower value
[48] = locus YMR277W, strain FCP1, stronger effect = lower value
[49] = locus YNL006W, strain LST8, stronger effect = lower value
[50] = locus YNL020C, strain ARK1, stronger effect = lower value
[51] = locus YNL161W, strain CBK1, stronger effect = lower value
[52] = locus YNL183C, strain NPR1, stronger effect = lower value
[53] = locus YNL207W, strain RIO2, stronger effect = lower value
[54] = locus YNL222W, strain SSU72, stronger effect = lower value
[55] = locus YNL307C, strain MCK1 (second series), stronger effect = lower value
[56] = locus YOL078W, strain AVO1, stronger effect = lower value
[57] = locus YOL136C, strain PFK27, stronger effect = lower value
[58] = locus YOR061W, strain CKA2, stronger effect = lower value
[59] = locus YOR119C, strain RIO1, stronger effect = lower value
[60] = locus YOR231W, strain MKK1, stronger effect = lower value
[61] = locus YOR329C, strain SCD5, stronger effect = lower value
[62] = locus YPL031C, strain PHO85, stronger effect = lower value
[63] = locus YPL153C, strain RAD53, stronger effect = lower value
[64] = locus YPL204W, strain HRR25, stronger effect = lower value
[65] = locus YPL209C, strain IPL1, stronger effect = lower value
[66] = locus YPL256C, strain CLN2, stronger effect = lower value
[67] = locus YPR025C, strain CCL1, stronger effect = lower value
[68] = locus YPR106W, strain ISR1, stronger effect = lower value
[69] = locus YPR111W, strain DBF20, stronger effect = lower value
[70] = strain NNK1, stronger effect = lower value
[71] = strain TSCII, stronger effect = lower value

Measured: normalized growth

CCSC(N)=Nc1ccc(C(F)(F)F)cc1
inactive: locus YAL040C, strain CLN3, stronger effect = lower value 0.942 | locus YCL061C, strain MRC1 (second series), stronger effect = lower value 0.997 | locus YDR363W, strain ESC2, stronger effect = lower value 0.98 | locus YER002W, strain NOP16, stronger effect = lower value 1.03 | locus YGR229C, strain SMI1, stronger effect = lower value 0.931 | locus YJR075W, strain HOC1, stronger effect = lower value 1.01 | locus YMR263W, strain SAP30, stronger effect = lower value 1 | locus YMR307W, strain GAS1, stronger effect = lower value 1 | locus YNL128W, strain TEP1, stronger effect = lower value 1.01 | locus YNL153C, strain GIM3, stronger effect = lower value 1 | locus YNL175C, strain NOP13, stronger effect = lower value 1.01 | locus YNL197C, strain WHI3, stronger effect = lower value 1.03 | locus YNL224C, strain SQS1, stronger effect = lower value 0.997 | locus YOR083W, strain WHI5 (second series), stronger effect = lower value 0.989 | locus YPL055C, strain LGE1, stronger effect = lower value 0.986

NC(=Nc1ccc(F)cc1)SCc1c(Cl)cccc1Cl
inactive: [1] 0.992 | [2] 0.99 | [3] 0.985 | [4] 0.984 | [5] 0.986 | [6] 0.99 | [7] 0.983 | [8] 0.996 | [9] 0.985 | [10] 0.986 | [11] 0.954 | [12] 0.992 | [13] 0.991 | [14] 0.985 | [15] 0.96 | [16] 0.923 | [17] 0.954 | [18] 0.987 | [19] 0.994 | [20] 0.99 | [21] 0.96 | [22] 0.989 | [23] 0.947 | [24] 0.981 | [25] 0.978 | [26] 0.985 | [27] 0.962 | [28] 1.05 | [29] 0.962 | [30] 0.99 | [31] 0.954 | [32] 0.938 | [33] 0.961 | [34] 0.991 | [35] 0.99 | [36] 1.09 | [37] 0.967 | [38] 0.962 | [39] 0.945 | [40] 0.989 | [41] 1.03 | [42] 0.882 | [43] 0.975 | [44] 0.975 | [45] 0.944 | [46] 0.991 | [47] 0.961 | [48] 0.989 | [49] 0.982 | [50] 0.971 | [51] 0.988 | [52] 1.06 | [53] 0.994 | [54] 0.988 | [55] 0.987 | [56] 0.986 | [57] 0.958 | [58] 0.975 | [59] 1.02 | [60] 0.985 | [61] 0.99 | [62] 0.952 | [63] 0.964 | [64] 0.989 | [65] 0.994 | [66] 0.962 | [67] 0.98 | [68] 0.981 | [69] 0.982 | [70] 0.992 | [71] 1

Cc1c(C)c(C)c(CSC(N)=Nc2ccc(F)cc2)c(C)c1C
inactive: [1] 0.996 | [2] 0.997 | [3] 0.994 | [4] 0.997 | [5] 0.997 | [6] 0.999 | [7] 0.995 | [8] 1.01 | [9] 0.992 | [10] 1 | [11] 0.944 | [12] 1 | [13] 0.998 | [14] 0.995 | [15] 0.931 | [16] 0.894 | [17] 0.937 | [18] 1.01 | [19] 0.993 | [20] 1 | [21] 0.946 | [22] 1.01 | [23] 0.932 | [24] 0.959 | [25] 0.975 | [26] 0.946 | [27] 0.953 | [28] 1.02 | [29] 0.967 | [30] 0.992 | [31] 0.925 | [32] 0.942 | [33] 0.936 | [34] 0.998 | [35] 0.93 | [36] 1.05 | [37] 0.966 | [38] 0.955 | [39] 0.943 | [40] 0.999 | [41] 0.999 | [43] 0.969 | [44] 0.953 | [45] 0.921 | [46] 0.993 | [47] 0.953 | [48] 1 | [49] 1 | [50] 0.969 | [51] 1 | [52] 1.03 | [53] 0.998 | [54] 1.01 | [55] 0.969 | [56] 0.998 | [57] 0.945 | [58] 0.972 | [59] 1 | [60] 0.97 | [61] 0.996 | [62] 0.929 | [63] 0.942 | [64] 0.95 | [65] 0.999 | [66] 0.902 | [67] 1 | [68] 0.99 | [69] 0.99 | [70] 0.995 | [71] 0.998
active: [42] 0.823
